SMILES strings stand for the structures. The whole screen tested about 320,000 compounds, of which about 620 (0.19%) were called active. Not shown: some 6% with an inconclusive outcome. Cut-off read from the data, not from the text of the source: active = activation above about 80%; inconclusive = between about 30% and that limit; inactive = weaker than that. The sample as a whole holds a higher share of actives than the screen did.

In the assay the target is Transient receptor potential cation channel subfamily V member 1 (Homo sapiens) (UniProt Q8NER1). Kind of assay: HTS Assay for Compounds that Act as Agonists of the Vanilloid Receptor 1. Note: 0% is about no effect. The conditions noted are these: TRPV1-expressing cells, Fluo-8 calcium influx, agonist mode; at 8.33 µM; hits give high values. An excerpt: The transient receptor potential ion channel, family V, number 1, (TRPV1) is one of the most important molecular transducers of painful stimuli and a potential target for analgesic drug development. Although recent clinical trials with orthosteric antagonists have not produced a successful drug because of a hyperthermia side effect and their tendency to block thermal noxious pain, this ion channel is undeniably well placed in the pain pathway, and the idea of blocking pain signals before they enter the CNS is an excellent concept and of proven efficacy when TRPV1 agonists are used. We propose a new approach involving allosteric modulation to impose an activity-dependent constraint within the context of inflammation and tissue damage that would alter the responsiveness of the channel in a way that an orthosteric vanilloid antagonist cannot achieve. We believe that the allosteric modulator approach has not been explored for this target. The main goal of this proposal is to identify additional, new, potent allosteric modulators of TRPV1 that can be used to investigate TRPV1 function. Our recent report provides evidence of proof of concept, but the compounds are just at the edge of utility in terms of potency. […] The question of whether they can be used as analgesic agents is complex, but if suitable compounds are identified then testing for analgesic properties will be conducted. NIH Chemical Genomics Center [NCGC] NIH Molecular Libraries Probe Centers Network [MLPCN] MLPCN Grant: MH089480-1A1 Assay Submitter (PI): Michael Iadarola, National Institute of Dental and Cranofacial Research
Chain of Transient receptor potential cation channel subfamily V member 1 (Homo sapiens) (Q8NER1 whole entry, looked up): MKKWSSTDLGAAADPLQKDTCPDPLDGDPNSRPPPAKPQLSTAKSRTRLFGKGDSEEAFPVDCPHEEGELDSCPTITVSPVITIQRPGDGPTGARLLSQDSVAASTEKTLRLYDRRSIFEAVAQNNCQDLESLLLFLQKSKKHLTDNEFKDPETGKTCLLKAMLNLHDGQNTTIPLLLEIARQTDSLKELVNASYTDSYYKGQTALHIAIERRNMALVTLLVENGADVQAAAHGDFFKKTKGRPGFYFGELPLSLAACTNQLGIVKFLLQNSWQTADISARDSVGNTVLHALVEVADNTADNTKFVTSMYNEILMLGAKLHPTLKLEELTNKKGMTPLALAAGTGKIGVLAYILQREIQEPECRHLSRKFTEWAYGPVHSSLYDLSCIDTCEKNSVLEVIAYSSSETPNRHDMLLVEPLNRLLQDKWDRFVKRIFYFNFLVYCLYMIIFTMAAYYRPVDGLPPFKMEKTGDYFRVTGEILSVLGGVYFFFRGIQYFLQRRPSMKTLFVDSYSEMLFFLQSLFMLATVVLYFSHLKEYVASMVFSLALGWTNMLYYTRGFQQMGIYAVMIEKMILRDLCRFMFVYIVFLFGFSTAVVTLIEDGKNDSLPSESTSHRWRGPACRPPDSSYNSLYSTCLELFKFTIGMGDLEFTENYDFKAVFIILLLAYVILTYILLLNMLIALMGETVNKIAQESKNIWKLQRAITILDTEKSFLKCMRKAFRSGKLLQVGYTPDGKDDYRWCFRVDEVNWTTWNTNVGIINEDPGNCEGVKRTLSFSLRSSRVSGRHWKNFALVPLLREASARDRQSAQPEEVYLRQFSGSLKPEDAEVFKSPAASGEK
Upon TRPV1 activation in TRPV1 cells, the channel opens and extracellular cations flow through the channel into the cytosol. A calcium binding dye (Fluo-8) becomes fluorescent when bound to calcium. This dye is pre-loaded into cells and is used as a marker for calcium influx. The amount of accumulated calcium is precisely quantified using the FDSS kinetic reader and the calcium dye. For the HTS assay, freshly prepared cells are plated at a density of 2000/well in 3 ul medium in 1536-well plates and cultured overnight at 35.5C. Cells will be loaded with 1 ul of the homogeneous calcium dye (ABD Bioquest) at room temperature for 40 to 90 minutes. Plates will be loaded into the FDSS kinetic reader and a 1 sec / cycle for 10 second baseline signal will be measured. Compound library will then be added with a pintool at 23 nl and measured kinetically for 3 minutes. This portion of the read is considered the agonist portion of the screen. Following the 3 minutes of incubation, an on board pipettor will deliver 1 ul of capsaicin for a final concentration equal to the EC20. Signal will be measured kinetically for an additional 2 minutes. This portion of the read is considered the allosteric enhancer portion of the screen. The FDSS reader has a standard filter set capable of measuring calcium bound Fluo-8 (ex=480 and em=520 nm).
Take `NC(=O)NC(CC(=O)NNC(=O)c1ccccn1)c1ccc(Cl)cc1` (stereo not drawn): the activation is 0.614% (inactive).
In the case of `O=C(O)c1ccc(N/N=C/c2cn(-c3ccccc3)nc2-c2cccs2)cc1`, the activation is -2.97% (inactive).
As for `O=S(=O)(Nc1cccc2cccnc12)c1cccc2cccnc12`, the activation was 3.75% (inactive).
In the case of `CCN(CC)S(=O)(=O)c1ccc(N2CCOCC2)c(NC(=O)C(C)Oc2ccc(F)cc2)c1` (stereo not drawn) it was 25.5% (inactive); in that of `O=C(/C=C/c1ccc(Cl)c([N+](=O)[O-])c1)c1ccc(O)cc1`, 83.8% (active); in that of `COc1ccc(-c2c(-c3cc(OC)cc(OC)c3)n(C)c3ccc(-c4ccn[nH]4)cc23)cc1`, -1.55% (inactive).
Then `CCC1CCC2(CC1)NC(=O)N(CC(=O)Nc1ccc(OC)cc1)C2=O` (stereo not drawn), with 9.09% (inactive); and `CCc1nc(C)ccc1OCC(=O)N(CC)CC`, with 2.63% (inactive); and `Cc1ccc(S(=O)(=O)NCCC(c2ccccc2)c2ccccc2)cc1C(=O)O`, with -2.84% (inactive).
Then `CC(C)(C)c1ccc(NC(=O)NCc2ccco2)cc1`, with 89.3% (active).
For the compound `COc1ccc(S(=O)(=O)N2CCOCC2)cc1NC(=O)CSc1cc(C)ccc1C`, the activation was 18.3% (inactive).
In the case of `COc1cc(C(=O)OCC(=O)NC23CC4CC(CC(C4)C2)C3)cc(OC)c1OC` it was 21.9% (inactive); in that of `Cc1ccc(C(=O)CN2C(=O)NC3(CCOc4ccccc43)C2=O)s1` (stereo not drawn), -5.77% (inactive).
Turning to `Cc1nonc1C1CCCN1C(=O)c1cc(COc2cccc(C(F)(F)F)c2)on1` (stereo not drawn), the activation was 2.83% (inactive).
In the case of `CCN(CC)S(=O)(=O)c1ccc(OC)c(NC(=O)CCc2c(C)noc2C)c1` it was -1.51% (inactive).
For the compound `CN1CCN(c2ccc(NC(=O)c3cc(Cl)c4c(c3)OCCO4)cc2)CC1`, the activation is -4.8% (inactive).
In the case of `Cc1cc(C)n2nc(C(=O)Nc3cccc(S(=O)(=O)N4CCOCC4)c3)nc2n1` it was 0.0473% (inactive); in that of `CCN1C(=O)C(=O)N(CC(=O)Nc2cc(C)ccc2C)C1=O`, -7.91% (inactive); in that of `COc1ccc(C(=O)OCC(=O)c2cc(C)n(CC3CCCO3)c2C)cc1[N+](=O)[O-]` (stereo not drawn), -3.97% (inactive).
In the case of `O=C(/C=C/c1ccc(Cl)c([N+](=O)[O-])c1)c1cccnc1` it was -3.27% (inactive); in that of `CCOc1cc(/C=C/C(=O)OCC(=O)NCCN2C(=O)CSC2=O)ccc1OCC(C)C`, 3.05% (inactive).
As to `CN(C(=O)CSc1nnc(-c2ccc3c(c2)OCO3)o1)C1CCS(=O)(=O)C1` (stereo not drawn), the activation was 1.32% (inactive).
In the case of `CCc1ccc(C(=O)N2CCN(S(=O)(=O)c3sc(C(=O)O)c(C)c3C(=O)O)CC2)cc1` it was 0.16% (inactive); in that of `Cc1c(/C=N\NC(=O)c2cc3ccccc3o2)c2ccccc2n1C`, -1.62% (inactive).
In the case of `CC(C)c1ccc(NC(=S)NC2CC3C=CC2C3)cc1` (stereo not drawn) it was 88.8% (active); in that of `Cc1ccc(NC(=O)c2cc3ccccc3o2)cc1`, 102% (active).
Then `O=C(NCc1ccccc1CN1CCCC1)c1cccc(S(=O)(=O)Nc2ccc(F)cc2)c1`, with 2.73% (inactive); and `COc1ccc(S(=O)(=O)N2CCOCC2)cc1NC(=O)Cc1coc2cc(C)ccc12`, with -0.0282% (inactive).
Regarding `COc1ccc(Cl)cc1NC(=O)CCN1CCOCC1`, the activation is -0.647% (inactive).
In the case of `O=C(CSc1nnc(CN2CCCC2)n1-c1ccc(F)cc1)c1ccc2c(c1)OCO2` it was 4.88% (inactive); in that of `COc1ccc(NS(=O)(=O)c2cc(NC(=O)COc3ccccc3F)ccc2OC)cc1`, 0.255% (inactive); in that of `O=C(COc1ccccc1Cl)N1N=C(c2cccs2)CC1c1ccco1` (stereo not drawn), 17.2% (inactive).
In the case of `COc1ccccc1Nc1nnc(SC(C)C(=O)NC2CC2)s1` (stereo not drawn) it was 0.405% (inactive); in that of `CCOc1ccc(CCNC(=O)Nc2ccccc2)cc1OCC`, 91.3% (active).
With `CCC(C)(C)c1ccc(OCC(=O)N(C)C)c(C(C)(C)CC)c1`, the activation is 81.1% (active).
Turning to `O=C(NCC1CCCO1)c1cc2c(s1)CCCC2` (stereo not drawn), the activation was 17.2% (inactive).
Then `COc1ccccc1C(CNC(=O)c1cccc(S(=O)(=O)Nc2ccc(F)cc2)c1)N(C)C` (stereo not drawn), with 1.81% (inactive); and `CCCN(CC(=O)Nc1ccccc1C)C(=O)c1ccc2[nH]c3c(c2c1)CC(C)CC3` (stereo not drawn), with 3.39% (inactive); and `COC(=O)c1cc(Oc2ccc(S(=O)(=O)N3CCOCC3)cc2[N+](=O)[O-])cc(C(=O)OC)c1`, with -0.765% (inactive).
On to `CCN(c1ccccc1)S(=O)(=O)c1cccc(C(=O)NCc2ccccc2CN2CCOCC2)c1`, for which the activation was 10.7% (inactive).
In the case of `CN(C(=O)COC(=O)Cn1cnc2c1c(=O)n(C)c(=O)n2C)C1(C#N)CCCCC1` it was -2.27% (inactive).
Then `C[C@H](NC(=O)c1[nH]cnc1C(=O)Nc1nccs1)c1ccccc1`, with 3.08% (inactive); and `CC(NC(=O)COC(=O)c1cc(=O)[nH]c2ccccc12)c1ccccc1` (stereo not drawn), with 3.95% (inactive).
In the case of `Cc1ccc2ccc3c(c2n1)NS(=O)(=O)c1ccccc1-3` it was -1.69% (inactive); in that of `Cc1ccc(C(CC(=O)O)NC(=O)c2ccc(S(=O)(=O)N3CCCC3)cc2)cc1` (stereo not drawn), -0.421% (inactive); in that of `O=C(NC1CCCC1)c1cc(-c2ccccc2)on1`, 22.2% (inactive).
With `CC(C)(C)C(=O)CSc1ccc(S(=O)(=O)N2CCCC2)cn1`, the activation was 0.185% (inactive).
Turning to `C=C1CCC(N(O)c2cc(C)on2)C(=C)CCC2C1CC2(C)C` (stereo not drawn), the activation is 13.2% (inactive).
Consider `Cc1csc(NC(=O)C2CCN(S(=O)(=O)c3ccccc3)CC2)n1`, for which the activation was 0.443% (inactive).
Then `O=C(CSc1ncnc2sccc12)N1CCN(C(=O)c2cccs2)CC1`, with 0.688% (inactive); and `COC(=O)[C@]1(C)CCC[C@@]2(C)C3CC[C@]4(OC(C)=O)C[C@@]3(CCC21)CC4=NO` (stereo partly drawn), with 19.3% (inactive); and `CC(C)c1nc(N2CCOCC2)c(C#N)c2c1COC(C)(C)C2`, with 13.5% (inactive).
In the case of `O=C1NCC(=O)N(Cc2ccccc2)/C1=C/c1ccccc1` it was 6.12% (inactive); in that of `Cn1cccc1-c1nc2ccccc2n1C`, -1.64% (inactive).
Then `O=C(CCc1ccccc1Cl)Nc1ccc(S(=O)(=O)Nc2nccs2)cc1`, with -1.57% (inactive); and `Cc1cccc(OCCC(=O)OCc2csc(CC(=O)Nc3ccccc3C)n2)c1`, with 14.6% (inactive); and `Cc1ccc(O)c(CNc2nc3ccccc3n2C)c1`, with 1.21% (inactive).
Take `Cc1cc(C(=O)COc2ccc(Br)cc2F)c(C)n1C1CC1`: the activation is 20.7% (inactive).

For the origin of these results see PubChem BioAssay AID540275 (National Center for Advancing Translational Sciences (NCATS), 2011).
